HP1b binding inh: blocks HP1-beta chromodomain binding to methylated histone tails | P83916 | AlphaScreen HP1-beta / biotin-H3K9me3 peptide binding | Potency, µM (highest dose often 114 µM), for inactives: at the highest dose activity change, negative = inhibition, most hits filed as inhibitors | actives 0.56% (n = 390,000) | AID 540317; further: nearly all actives have a fitted effect of over 70% in size
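AlphaScreen: HP1-beta (50 nM) preformed 30 min with biotin-H3(1-18)K9me3 peptide (50 nM) in PBS pH 7.4, 0.01% Tween-20. Compound added for 30 min at RT, then streptavidin donor/nickel chelate acceptor beads (10 ug/mL) for 30 min.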
Sfp PPTase inh: Sfp phosphopantetheinyl transferase inhibition; Q9F4F7; actives 3.5% (n = 310,000); Potency, µM, for inactives: largest response in the series, negative = inhibition, hits mostly inhibitors; AID 1490; Biochemical Sfp PPTase activity, qHTS;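 further: the enzyme is Sfp with the accession as filed and its product quenches rhodamine fluorescence; 0% = enzyme reaction without inhibitor and -100% = no enzyme wells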
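Reaction rates are the 30-min fluorescence difference (ex 525, em 598 nm) in wells containing 15 nM Sfp, 5 uM rhodamine-CoA and 12.5 uM BHQ-2-YbbR at pH 7.6 with 10 mM MgCl2.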
BAZ2B block: BAZ2B (human) inhibition; Q9UIF8; actives 4.4% (n = 360,000); AlphaScreen BAZ2B-H3K14Ac peptide displacement; Potency, µM (top dose mostly 114 µM), for the others: at the highest dose activity change, negative = inhibition, hits mostly inhibitors; further: on the % scale 0 is the no-effect control and ±100 the full control effect; nearly all actives have a fitted effect of over 60% in size
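Inhibition is scored as reduced AlphaScreen emission. The BAZ2B/b-H3(5-23)K14Ac complex (50 nM each) in PBS pH 7.4, 0.01% Tween-20 meets compound (up to 110 uM) for 30 min at RT before bead addition.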
G9a inh: blocks human histone lysine methyltransferase G9a; Q96KQ7; G9a H3K9 monomethylation, AlphaScreen, 2 h; Potency, µM (highest dose often 102 µM), for inactives: top-dose activity, negative = inhibition, usual class: inhibitors; actives 8.8% (n = 350,000); further: on the % scale 0 is the no-effect control and ±100 the full control effect; nearly all actives have a fitted effect of over 75% in size
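AlphaScreen detection with an anti-monomethyl H3K9 antibody quantified product after a 2 h room-temperature reaction containing 500 nM biotinylated H3K9 peptide, 20 µM SAM and 20 nM enzyme, which had been preincubated 15 min with compound.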
JMJD2A Tudor: inhibitors of human JMJD2A Tudor domain; O75164; AlphaScreen JMJD2A-Tudor / H3K4me3 peptide binding; Potency, µM (highest dose often 114 µM), inactives show at the highest dose activity change, negative = inhibition, actives largely listed as inhibitors; actives 4.4% (n = 390,000); AID 504339; further: on the % scale 0 is the no-effect control and ±100 the full control effect; nearly all actives have a fitted effect of over 50% in size
* hit, by the source's call; [ ] = another dose, or the depositor's remark. Sampled rows, rich in hits. Any-hit rate of the full collection: about 12%. The call rests on the fitted dose curve; in most records, active means well fitted curve in the direction sought with a large enough effect; inconclusive means small, poorly fitted or top-dose-only effect, or another doubt; inactive means no such curve, though single readings can be large; an effect the other way counts as inactive or inconclusive. Potency means the concentration at half of the fitted maximal effect.

For CCN1CCN(CC(=O)Nc2ccc(N(C)C)cc2)CC1 the results were HP1b binding inh -4.1%, Sfp PPTase inh 13.4%, BAZ2B block inconclusive, G9a inh inconclusive and JMJD2A Tudor 7.08µM*.
Screening CN1CCN(c2cc(=O)n(C3CCCCC3)c(=O)[nH]2)CC1 returned HP1b binding inh 26.9%, Sfp PPTase inh 17.7%, BAZ2B block 7.5%, G9a inh 35.5µM* and JMJD2A Tudor -15.5%.
For O=C(NN1C(=O)/C(=C/c2ccc(O)c([N+](=O)[O-])c2)SC1=S)c1ccccc1Cl the results were HP1b binding inh inconclusive, Sfp PPTase inh -8.7%, BAZ2B block 35.5µM*, G9a inh 14.1µM* and JMJD2A Tudor inconclusive.
CCN(CC)C1CC(=O)N(c2cccc(Cl)c2)C1=O (stereo not given) was read as HP1b binding inh 31.2%, Sfp PPTase inh -2.0%, BAZ2B block -5.0%, G9a inh 8.91µM* and JMJD2A Tudor -6.9%.
`CN(C(=S)Nc1cccnc1)c1ccc(O)cc1` gave HP1b binding inh inconclusive, Sfp PPTase inh inconclusive, BAZ2B block -9.9%, G9a inh 1.58µM* and JMJD2A Tudor inconclusive.
For COc1cccc(OC)c1OCCCN1CCOCC1 the results were HP1b binding inh inconclusive, Sfp PPTase inh -19.7%, BAZ2B block 50.1µM*, G9a inh inconclusive and JMJD2A Tudor 2.51µM*.
`CCN(CCCNC(=O)CCn1c(=O)[nH]c2ccccc2c1=O)c1ccccc1` gave HP1b binding inh 12.7%, Sfp PPTase inh 12.3%, BAZ2B block -0.6%, G9a inh 50.1µM* and JMJD2A Tudor -27.2%.
Screening O=C(NN1C(=O)/C(=C/c2cc([N+](=O)[O-])ccc2O)SC1=S)c1ccccc1O returned BAZ2B block 5.62µM* and G9a inh -18.3%[2.33 µM].
`CCCCn1c(N)c(N(CCOC)C(=O)C2CCN(C(=O)c3ccc(Cl)cc3)CC2)c(=O)[nH]c1=O` gave HP1b binding inh 35.0%, BAZ2B block -6.1%, G9a inh 56.2µM* and JMJD2A Tudor -3.4%.
For COc1ccc(CNC(=O)CS(=O)(=O)c2cccc3nsnc23)cc1 the results were HP1b binding inh 18.5%[57 µM], BAZ2B block 2.0%, G9a inh -0.2%[59 µM] and JMJD2A Tudor -23.5%.
`CCOc1cccc(CNC(=O)c2ccc(N3CCCC3)c(NC(=O)NCc3ccc(F)cc3)c2)c1` gave HP1b binding inh 28.4%, BAZ2B block -10.7%, G9a inh 1.1%[12.7 µM] and JMJD2A Tudor -2.0%.
`COc1ccc(NC(=O)CSCc2cnn(-c3ccccc3)c2-n2cccc2)cc1` gave HP1b binding inh 54.7%, BAZ2B block -38.5%, G9a inh -13.2%[59 µM] and JMJD2A Tudor -6.6%.
Screening O=S(=O)(Cc1ccccc1)Nc1ccccc1 returned HP1b binding inh 28.8%, Sfp PPTase inh 8.8%, BAZ2B block 4.8% and JMJD2A Tudor 3.9%.
Screening COc1ccc(C/C(C)=N/NC(=O)c2ccc(Cl)cc2)cc1 returned HP1b binding inh 31.6%, Sfp PPTase inh -22.5%, G9a inh 29.0% and JMJD2A Tudor -4.5%.
For COc1cc(C(CCN2CCCCC2)c2c(OC)cc(OC)c3c(-c4ccccc4)cc(=O)oc23)cc(OC)c1OC (stereo not given) the results were HP1b binding inh 9.6%, Sfp PPTase inh inconclusive, BAZ2B block -26.9%, G9a inh 6.7%[59 µM] and JMJD2A Tudor inconclusive.
Screening COc1cc(S(=O)(=O)N2CCOCC2)ccc1NC(=O)CSc1nnc(N)s1 returned HP1b binding inh 42.8%, Sfp PPTase inh 3.1%, BAZ2B block 2.6%, G9a inh 44.7µM* and JMJD2A Tudor 5.1%.
Cc1ccc(CNc2oc(-c3cccs3)nc2C#N)cc1 was read as HP1b binding inh inconclusive, Sfp PPTase inh 3.1%, BAZ2B block inconclusive, G9a inh 50.1µM* and JMJD2A Tudor -35.0%.
O=C(O)Cc1ccc2[nH]c3ccc(CC(=O)O)cc3c2c1 was read as HP1b binding inh 30.4%, Sfp PPTase inh -4.0%, BAZ2B block -30.8%, G9a inh inconclusive and JMJD2A Tudor -30.0%.
Screening COc1ccc(C(=O)OC2CC3CC[C@H](C2)N3C(C)=O)cc1OC (stereo not given in full) returned Sfp PPTase inh 12.5%.
COc1ccc(-n2c(Cc3cccn3C)nnc2SCC(=O)Nc2ccc(C)cc2C)cc1 was read as HP1b binding inh -5.0%, Sfp PPTase inh -18.8%, BAZ2B block inconclusive, G9a inh 44.7µM* and JMJD2A Tudor inconclusive.
Screening Cc1[nH]c2ccccc2c1C(c1ccccn1)N1CCC(C)CC1 (stereo not given) returned HP1b binding inh 34.1%, Sfp PPTase inh 0.0%, BAZ2B block -10.4%, G9a inh inconclusive and JMJD2A Tudor -3.3%.
For O=C(Nc1cc(C(F)(F)F)ccc1Cl)c1ccncc1 the results were HP1b binding inh 11.7%, Sfp PPTase inh 4.6%, BAZ2B block 0.5%, G9a inh 15.5% and JMJD2A Tudor -20.4%.
`Cc1ccc(O)c(N=Nc2ccc(S(=O)(=O)N3CCOCC3)cc2)c1` gave HP1b binding inh inconclusive, Sfp PPTase inh 8.8%, BAZ2B block 8.91µM*, G9a inh -31.0%[12.7 µM] and JMJD2A Tudor 14.1µM*.
Screening CC(=O)N(CC(=O)O)c1ccccc1C(=O)O returned HP1b binding inh 11.9%, Sfp PPTase inh 8.9%, BAZ2B block -1.4%, G9a inh 17.8µM* and JMJD2A Tudor -1.4%.
Screening COc1cc(Cl)c(NC(=O)c2cc(S(=O)(=O)N3CCCCC3)c[nH]2)c(OC)c1 returned HP1b binding inh 26.4%, BAZ2B block -6.5%, G9a inh -35.6%[59 µM] and JMJD2A Tudor -15.5%.
`Cc1ccc(C2/C(=C(/O)c3cnn(-c4ccccc4)c3C)C(=O)C(=O)N2CCN2CCOCC2)o1` (stereo not given) gave HP1b binding inh 13.7%, Sfp PPTase inh 50.1µM*, BAZ2B block 79.4µM*, G9a inh inconclusive and JMJD2A Tudor inconclusive.
Screening COCCN(C(=O)COC(=O)COc1ccc2ccccc2c1)c1c(N)n(Cc2ccccc2)c(=O)[nH]c1=O returned HP1b binding inh 10.2% and JMJD2A Tudor -15.0%.
c1ccc(Nc2nc(-c3ccc4c(c3)OCO4)nc3ccccc23)cc1 was read as Sfp PPTase inh -9.4% and G9a inh 7.6%[0.501 µM].
Cc1c(OCc2nn[nH]n2)ccc2c3c(c(=O)oc12)CCC(C)C3 (stereo not given) was read as HP1b binding inh 17.8%, Sfp PPTase inh 24.5%, BAZ2B block 4.3%, G9a inh 50.1µM* and JMJD2A Tudor 4.5%.
CCOC(=O)N1CCC(N2C(=O)c3ccccc3C2Nc2ccccc2C)CC1 (stereo not given) was read as HP1b binding inh 31.1%, Sfp PPTase inh 8.1%, BAZ2B block -4.4%, G9a inh inconclusive and JMJD2A Tudor -4.9%.
`O=C(CSCc1cnn(-c2ccccc2)c1-n1cccc1)NCC1CCCO1` (stereo not given) gave HP1b binding inh 23.1%, Sfp PPTase inh 12.6%, BAZ2B block -0.5%, G9a inh 50.1µM* and JMJD2A Tudor -7.0%.
